Experimental findings from PubChem BioAssay (NCI) are described below.

This is part of a sample that, as a whole, favours compounds with a hit. Of some 83,000 tested, about 20% had one in any assay.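 A percent growth of 40 corresponds to 60% growth inhibition; 0 means no net growth; -100 means all cells died. Active threshold: below 10.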 A number with no mark means an inactive call. Calls of active or inactive are those of the source.

The first assay relates to NCI-H460 lung. The experiment in a line: NCI-60 one-dose screen, 48 h (100 = growth as untreated, 0 = no growth, -100 = all killed). The conditions noted are these: 10 µM unless noted.
Turning to `COc1cc2ncnc(Nc3ccc(S(=O)(=O)Nc4nccs4)cc3)c2cc1OCCCN1CCOCC1`, the growth was 105%.
For the compound `Fc1ccc(-c2cnc3nonc3n2)c(F)c1`, the growth is 107%.
For the compound `COCc1nc(NS(=O)(=O)c2ccc(N)cc2)nc(C)c1Br`, the growth is 106%.
Still for that read-out and setting: as for `COc1ncnc2[nH]cc(CN3CCN(c4ccc(F)cc4)CC3)c12`, the figure is 108%.
Still for that read-out and setting: as for `CC(C)N(C(=S)SSC(=S)N(C(C)C)C(C)C)C(C)C`, the figure is 110%.
Still for that read-out and setting: the same measure for `COc1cc2c(=O)n(CCCN(C)C)c3c4cc[nH]c4ncc3c2cc1OC`: 17.6%; for `CCCCCCCCN(CCCCCCCC)C(=O)CCl`: 102%.
In the case of `COc1cc(/C=N/NC(=O)Cn2c(-c3ccc(C)o3)nc3ccccc32)ccc1OCc1ccccc1`, the growth was 91.5%.
With `CCN(CC)c1ccc(/C=N/NC(=O)C[N+](C)(C)C)cc1`, the growth is 110%.
On to `c1cc2c(cc1-c1cnc3nonc3n1)OCO2`, for which the growth is 100%.
In the case of `CC(C)[C@@]12C[C@@H](OC(=O)C3CO3)[C@@](C)(O1)[C@@H]1CC[C@@H](C)[C@H]1[C@@H]2OC(=O)/C=C/c1ccccc1` (stereo partly specified), the growth was 101%.
With `ClC1(Cl)C2CCCCCCC21` (stereo unspecified), the growth was 107%.
As for `CCCCOc1nc2ccccc2cc1/C=C/c1cc(/C=C/c2cc3ccccc3nc2OCCCC)n(-c2ccccc2)n1`, the growth was 103%.
As to `S=C(S)Oc1cccc2cccnc12`, the growth was 107%.
As to `Cc1cc(-c2ccc(N=Nc3c(S(=O)(=O)O)cc4cc(S(=O)(=O)O)cc(O)c4c3O)c(C)c2)ccc1N=Nc1c(S(=O)(=O)O)cc2cc(S(=O)(=O)O)cc(O)c2c1O`, the growth is 130%.
For the compound `O=C(NCCN1CCCCC1)n1cc(-c2ccncc2)c(-c2ccc(Cl)c(O)c2)n1`, the growth is 91.5%.
As to `N/C(=N\OC(=O)c1ccccc1)C(Cc1ccccc1)C(=O)NOC(=O)c1ccccc1` (stereo unspecified), the growth is 5.54% (active).
For the compound `Nc1ncnc2c1N=C(c1ccc3c(c1)OCO3)CC(c1ccc(Cl)cc1)N2` (stereo unspecified), the growth was 83.3%.
Regarding `COc1ccc(C(=O)OC2C(OC3C(O)COC(O[C@H]4C[C@H]5[C@@H]6CC=C7C[C@@H](O)CC[C@]7(C)[C@H]6CC[C@]5(C)[C@H]4[C@H](C)C(=O)CCC(C)C)C3OC(C)=O)OCC(O)C2O)cc1` (stereo partly specified), the growth was -20.3% (active).
In the case of `O=C(Nc1ccncc1)C(=O)c1cn(S(=O)(=O)c2cccc(Cl)c2F)c2ccccc12`, the growth was 90%.
Consider `OC(CCCCCCCCC(O)CN1CCc2ccccc2C1)CN1CCc2ccccc2C1` (stereo unspecified), for which the growth is 108%.
Regarding `CCCNCCC(C)=O`, the growth is 103%.
Regarding `CC1OC(n2c3ccccc3c3c4c(c5c6ccccc6[nH]c5c32)C(=O)N(CCN2CCOCC2)C4=O)CC(O)C1O` (stereo unspecified), the growth is 3.35% (active).
With `COc1ccc(-c2nc(SCCC(C)C)nc(Nc3ccc(C(=O)O)cc3)c2C#N)cc1`, the growth is 89.5%.
The same measure, in the same setting: the same measure for `CCOC(=O)C1C(=O)C=C(c2cc(OC)c(OC)c(OC)c2)CC1c1sc(N(C)Cc2ccccc2)nc1Cl` (stereo unspecified): 86.3%; for `C#Cc1cccc(Nc2nc3cc([N+](=O)[O-])ccc3nc2Nc2ccc(O)cc2)c1`: -24% (active).
Turning to `O=C(Nc1cccc(-n2ccc3c(NC(=O)c4ccccc4)nccc32)c1)c1ccc(N2CCOCC2)c(C(F)(F)F)c1`, the growth was 9.44% (active).
Turning to `Cc1ccc(NC(=O)c2sc3nc4c(cc3c2N)C(=O)CCC4)cc1Cl`, the growth was 106%.
On to `COc1ccc(-c2cc(C(=O)Nc3ccc(C)cc3)nc3[nH]c(=O)sc23)cc1`, for which the growth was 68.8%.
As to `COc1cc(/C=C/c2cc(/C=C/c3ccc(O)c(OC)c3)n(C(=O)Nc3ccc(F)c(Cl)c3)n2)ccc1O`, the growth was 4.43% (active).
On the same count and under the same terms, as for `COc1cc2c(c(OC)c1O)C(=O)C(OC)C(c1ccc(O)c(O)c1)O2` (stereo unspecified), the figure is 4.55% (active).
Still for that read-out and setting: the same measure for `CCOC(OCC)c1cnc2nc(NC(C)=O)[nH]c(=O)c2n1`: 104%; for `S=C(Cc1ccccc1)N1CCN(c2ccccc2Cl)CC1`: 107%.
On the same count and under the same terms, as for `CCCCOc1nc2ccc(C)cc2cc1/C=C/C(=O)/C=C(O)/C=C/c1cc2cc(C)ccc2nc1OCCCC`, the figure is 106%; as for `COc1ccccc1CNCCCN1C(=O)c2ccc3c4c(ccc(c24)C1=O)C(=O)N(CCCCNCCCN)C3=O`, -38.5% (active).
With `OC(COCc1ccccc1)COCc1ccccc1`, the growth was 112%.
Turning to `CC(C)CC1NC(=O)C(CC(C)C)N(CO)C1=O` (stereo unspecified), the growth was 116%.
For `OCCN(CCO)c1ccc2ccccc2c1`, the growth was 107%.

The next assay relates to NCI-H522 lung. The assay is described as above. The conditions noted are these: 10 µM unless noted.
For `COc1cc2ncnc(Nc3ccc(S(=O)(=O)Nc4nccs4)cc3)c2cc1OCCCN1CCOCC1`, the growth is 88.6%.
For the compound `Fc1ccc(-c2cnc3nonc3n2)c(F)c1`, the growth was 84%.
Regarding `COCc1nc(NS(=O)(=O)c2ccc(N)cc2)nc(C)c1Br`, the growth is 76.7%.
On the same count and under the same terms, the same measure for `COc1ncnc2[nH]cc(CN3CCN(c4ccc(F)cc4)CC3)c12`: 95.1%.
The same measure, in the same setting: as for `CC(C)N(C(=S)SSC(=S)N(C(C)C)C(C)C)C(C)C`, the figure is 75.7%.
`COc1cc2c(=O)n(CCCN(C)C)c3c4cc[nH]c4ncc3c2cc1OC`: the growth is 0.675% (active).
Regarding `CCCCCCCCN(CCCCCCCC)C(=O)CCl`, the growth is -50.5% (active).
On the same count and under the same terms, as for `COc1cc(/C=N/NC(=O)Cn2c(-c3ccc(C)o3)nc3ccccc32)ccc1OCc1ccccc1`, the figure is 73.6%; as for `CCN(CC)c1ccc(/C=N/NC(=O)C[N+](C)(C)C)cc1`, 100%; as for `c1cc2c(cc1-c1cnc3nonc3n1)OCO2`, 55.9%.
As to `CC(C)[C@@]12C[C@@H](OC(=O)C3CO3)[C@@](C)(O1)[C@@H]1CC[C@@H](C)[C@H]1[C@@H]2OC(=O)/C=C/c1ccccc1` (stereo partly specified), the growth is 72.8%.
For the compound `ClC1(Cl)C2CCCCCCC21` (stereo unspecified), the growth was 84.5%.
For `CCCCOc1nc2ccccc2cc1/C=C/c1cc(/C=C/c2cc3ccccc3nc2OCCCC)n(-c2ccccc2)n1`, the growth is 85.8%.
Still for that read-out and setting: the same measure for `S=C(S)Oc1cccc2cccnc12`: 88.9%.
For `Cc1cc(-c2ccc(N=Nc3c(S(=O)(=O)O)cc4cc(S(=O)(=O)O)cc(O)c4c3O)c(C)c2)ccc1N=Nc1c(S(=O)(=O)O)cc2cc(S(=O)(=O)O)cc(O)c2c1O`, the growth was 99.3%.
As to `O=C(NCCN1CCCCC1)n1cc(-c2ccncc2)c(-c2ccc(Cl)c(O)c2)n1`, the growth was 84.9%.
Take `N/C(=N\OC(=O)c1ccccc1)C(Cc1ccccc1)C(=O)NOC(=O)c1ccccc1` (stereo unspecified): the growth is -53.7% (active).
`Nc1ncnc2c1N=C(c1ccc3c(c1)OCO3)CC(c1ccc(Cl)cc1)N2` (stereo unspecified): the growth was 84.3%.
Turning to `COc1ccc(C(=O)OC2C(OC3C(O)COC(O[C@H]4C[C@H]5[C@@H]6CC=C7C[C@@H](O)CC[C@]7(C)[C@H]6CC[C@]5(C)[C@H]4[C@H](C)C(=O)CCC(C)C)C3OC(C)=O)OCC(O)C2O)cc1` (stereo partly specified), the growth was -65.7% (active).
As to `O=C(Nc1ccncc1)C(=O)c1cn(S(=O)(=O)c2cccc(Cl)c2F)c2ccccc12`, the growth is 35.2%.
Same read-out and setting: the same measure for `OC(CCCCCCCCC(O)CN1CCc2ccccc2C1)CN1CCc2ccccc2C1` (stereo unspecified): 105%.
For the compound `CCCNCCC(C)=O`, the growth was 99.6%.
On to `CC1OC(n2c3ccccc3c3c4c(c5c6ccccc6[nH]c5c32)C(=O)N(CCN2CCOCC2)C4=O)CC(O)C1O` (stereo unspecified), for which the growth is 10.6%.
Consider `COc1ccc(-c2nc(SCCC(C)C)nc(Nc3ccc(C(=O)O)cc3)c2C#N)cc1`, for which the growth is 69.2%.
Turning to `CCOC(=O)C1C(=O)C=C(c2cc(OC)c(OC)c(OC)c2)CC1c1sc(N(C)Cc2ccccc2)nc1Cl` (stereo unspecified), the growth was 67%.
In the case of `C#Cc1cccc(Nc2nc3cc([N+](=O)[O-])ccc3nc2Nc2ccc(O)cc2)c1`, the growth was -53.6% (active).
Consider `O=C(Nc1cccc(-n2ccc3c(NC(=O)c4ccccc4)nccc32)c1)c1ccc(N2CCOCC2)c(C(F)(F)F)c1`, for which the growth was -22.8% (active).
As to `Cc1ccc(NC(=O)c2sc3nc4c(cc3c2N)C(=O)CCC4)cc1Cl`, the growth is 96.1%.
`COc1ccc(-c2cc(C(=O)Nc3ccc(C)cc3)nc3[nH]c(=O)sc23)cc1`: the growth is 24.3%.
As to `COc1cc(/C=C/c2cc(/C=C/c3ccc(O)c(OC)c3)n(C(=O)Nc3ccc(F)c(Cl)c3)n2)ccc1O`, the growth is 10.9%.
For `COc1cc2c(c(OC)c1O)C(=O)C(OC)C(c1ccc(O)c(O)c1)O2` (stereo unspecified), the growth is -11.9% (active).
Consider `CCOC(OCC)c1cnc2nc(NC(C)=O)[nH]c(=O)c2n1`, for which the growth is 98.8%.
Same read-out and setting: the same measure for `S=C(Cc1ccccc1)N1CCN(c2ccccc2Cl)CC1`: 88.2%.
For `CCCCOc1nc2ccc(C)cc2cc1/C=C/C(=O)/C=C(O)/C=C/c1cc2cc(C)ccc2nc1OCCCC`, the growth was 85%.
Same read-out and setting: the same measure for `COc1ccccc1CNCCCN1C(=O)c2ccc3c4c(ccc(c24)C1=O)C(=O)N(CCCCNCCCN)C3=O`: -78.4% (active); for `OC(COCc1ccccc1)COCc1ccccc1`: 100%.
For the compound `CC(C)CC1NC(=O)C(CC(C)C)N(CO)C1=O` (stereo unspecified), the growth was 90.4%.
For `OCCN(CCO)c1ccc2ccccc2c1`, the growth was 73.4%.
